Among all 330,000 compounds or so, about 10,000 (3%) were called active. What follows is part of a selection rich in actives, with near analogues and random picks from the rest. A number with no mark means an inactive call.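 How the source made its calls: active means inhibition of at least 50% at 8 µM in the primary screen; inactive means the rest.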
Molecular target: Protein Mdm4 (Homo sapiens) + E3 ubiquitin-protein ligase Mdm2 (Homo sapiens) (UniProt O15151+Q00987)
Assay: inhibitors of human Mdm2-MdmX association, primary screen, cell-based, luminescence, split luciferase, SaOS-2, uHTS (AID 485346)
Details: SaOS-2 split-luciferase Mdm2/MdmX complementation, at 8 µM, hits give high values

Chain of Protein Mdm4 (Homo sapiens) + E3 ubiquitin-protein ligase Mdm2 (Homo sapiens) (O15151 whole entry, looked up): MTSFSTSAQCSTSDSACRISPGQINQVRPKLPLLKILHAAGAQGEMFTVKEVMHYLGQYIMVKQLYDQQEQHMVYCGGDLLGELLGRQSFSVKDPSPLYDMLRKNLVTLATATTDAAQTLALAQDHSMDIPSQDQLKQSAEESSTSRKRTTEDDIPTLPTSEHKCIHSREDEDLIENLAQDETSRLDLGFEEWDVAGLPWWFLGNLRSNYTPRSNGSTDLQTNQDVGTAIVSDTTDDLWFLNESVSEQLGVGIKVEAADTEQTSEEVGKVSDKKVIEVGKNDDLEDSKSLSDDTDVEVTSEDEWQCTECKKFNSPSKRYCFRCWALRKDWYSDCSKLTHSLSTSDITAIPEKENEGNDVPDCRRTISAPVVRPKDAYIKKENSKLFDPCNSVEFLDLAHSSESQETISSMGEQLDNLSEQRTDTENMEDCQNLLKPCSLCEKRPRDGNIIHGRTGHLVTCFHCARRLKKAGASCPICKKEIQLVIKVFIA
Chain of Protein Mdm4 (Homo sapiens) + E3 ubiquitin-protein ligase Mdm2 (Homo sapiens) (Q00987 whole entry, looked up): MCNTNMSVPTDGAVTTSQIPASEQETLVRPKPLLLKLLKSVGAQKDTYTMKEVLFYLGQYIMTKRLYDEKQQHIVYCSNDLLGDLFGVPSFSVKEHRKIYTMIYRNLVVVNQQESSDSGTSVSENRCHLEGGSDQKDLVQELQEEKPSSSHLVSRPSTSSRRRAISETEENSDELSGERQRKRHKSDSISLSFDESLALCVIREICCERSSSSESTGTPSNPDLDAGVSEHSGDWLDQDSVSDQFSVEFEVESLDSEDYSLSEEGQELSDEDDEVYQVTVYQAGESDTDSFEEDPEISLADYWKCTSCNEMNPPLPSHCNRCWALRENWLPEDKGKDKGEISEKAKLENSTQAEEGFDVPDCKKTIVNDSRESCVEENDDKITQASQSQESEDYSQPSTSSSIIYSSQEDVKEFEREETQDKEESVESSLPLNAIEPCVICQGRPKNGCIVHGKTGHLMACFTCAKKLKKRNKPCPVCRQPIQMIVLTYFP

SMILES | inhibition
O=C(Nc1cc(S(=O)(=O)Nc2ccc(Cl)cc2)ccc1O)c1ccc(F)cc1F | 6.95%
Cc1nn(Cc2ccccc2)c(C)c1C(=O)NCCN1C(=O)S/C(=C\c2ccc(F)cc2)C1=O | 26.7%
Cn1ccsc1=NC(=O)c1cc(S(=O)(=O)N2CCOCC2)ccc1Cl | 28%
O=C(NCc1ccccc1)C1=C[C@@H](C2CCCCC2)C[C@@H](OCc2ccc(CO)cc2)O1 | 55.5% (active)
Cc1cc(C)nc(N/N=C/c2c(C)oc3ccccc23)n1 | 33.3%
CC(=O)c1ccc(S(=O)(=O)N2CCN(c3nc4c(C)c(C)ccc4cc3C#N)CC2)cc1 | 32.9%
CC1=NN(c2cccc(Cl)c2)C(=O)C12CC(C)=C(C)CS2 (configuration not stated) | 6.51%
COc1ccc(C/C(C)=N/NC(=O)c2ccncc2)cc1 | -14.9%
CCCCCCC12CCC(C(=O)O)(CC1)CC2 | 11.2%
O=C(NC(=S)Nc1ccc2oc(=O)ccc2c1)c1ccc(-c2cccc(Cl)c2Cl)o1 | 80.7% (active)
Cc1ccc(CN2CCC(N3CCC(C(=O)NCC4CCCO4)CC3)CC2)o1 (configuration not stated) | 1.75%
Cc1cccnc1NC(=O)c1cccc(S(=O)(=O)N2CCN(c3ccc(F)cc3)CC2)c1 | 28.4%
CCOc1cc(/C=N/NC(=O)c2ccc(CSc3nncn3C)cc2)ccc1OCC(=O)N1CCOCC1 | -20%
O=S(=O)(Nc1cccc(Oc2ccc(Cl)cc2)n1)c1ccc(F)cc1 | 14.1%
CC(Sc1nnc(-c2ccccc2F)n1C1CC1)C(N)=O (configuration not stated) | 2.33%
CCCOc1ccccc1C1CC(=O)Nc2cc3c(cc21)OCO3 (configuration not stated) | 56% (active)
CC(C)Oc1c(Br)cc(Br)cc1/C=N/NC(N)=S | 57.4% (active)
CCSc1nsc(NC(=O)Nc2cccc(C(C)=O)c2)n1 | 62.3% (active)
O=[N+]([O-])c1ccccc1/C=C/CN1CCC(O)CC1 | -3.09%

SMILES | inhibition
O=c1[nH]c(CN2CCOCC2)nc2cc(Cl)ccc12 | -2.08%
CC(NC(=O)COC(=O)C1CCN(S(=O)(=O)c2ccccc2C(F)(F)F)CC1)c1ccccc1 (configuration not stated) | -7.62%
CC(C)C(=O)Nc1ccc2oc(=O)ccc2c1 | 3.99%
COc1cc(/C=C/C(=O)OCC(=O)NCCCc2ccccc2)ccc1O | -15.8%
NC(=O)C1(C(N)=O)OC1c1ccc(Cl)cc1Cl (configuration not stated) | 20.9%
O=C(NCc1ccccc1CN1CCCC1)C1CCN(S(=O)(=O)c2ccc(Cl)cc2)CC1 | 3.2%
O=C(CSc1ncn[nH]1)N/N=C/c1ccc(F)cc1 | 1.12%
O=C(NCCCn1ccnc1)C(=O)NCC1OCCN1S(=O)(=O)c1cc(F)ccc1F (configuration not stated) | -11.2%
Cc1cccc(OCC(O)CN2CCN(S(=O)(=O)c3ccc(C)cc3C)CC2)c1 (configuration not stated) | -4.83%
CC(C)CN(CC(C)C)CC(O)CN(c1ccccc1)S(=O)(=O)c1ccccc1[N+](=O)[O-] (configuration not stated) | 31.5%
O=C(COC(=O)Cc1ccccc1F)NCCc1ccccc1 | 6.62%
COc1ccc(NC(=O)/C(Cl)=C(/Cl)S(=O)Cc2ccc(C)cc2)cn1 (configuration not stated) | 91.5% (active)
Cc1cccc(-c2oc3ccc(-c4ccc5c(c4)OCO5)cc3c2C#Cc2cncn2C)c1 | 62.2% (active)
CC1(c2ccccc2)NC(=O)N(CC(=O)N2CC(=O)Nc3ccccc32)C1=O (configuration not stated) | -7.07%
N#Cc1c(NC(=O)CSc2nc3ccccc3c(=O)n2Cc2ccco2)sc2c1CCCC2 | 54.1% (active)
Cc1cc(Nc2cccc(C)c2C)n2ncnc2n1 | -28.4%
COc1cc(N=Cc2c(O)[nH]c3ccccc23)cc(OC)c1OC | 80.2% (active)
Cc1cccc(NC(=O)c2nnn(-c3cccc(C(F)(F)F)c3)c2N)c1 | 8%
O=C(Nc1ccc(N2CCN(C(=O)c3cccs3)CC2)cc1)c1cccnc1Cl | -22.2%

SMILES | inhibition
CCN(CC(=O)Nc1c(F)cccc1F)C(=O)c1ccc(-c2ccc(C(C)=O)cc2)o1 | -16.4%
CC[C@]12c3[nH]c4ccc(Cl)cc4c3CCN1C(=O)[C@@H](CC(=O)NCCCOC)C[C@@H]2C(=O)N1CCN(C(=O)c2ccco2)CC1 | 2.9%
CCOc1cc(/C=C/c2nc3ccccc3c(=O)[nH]2)cc(Br)c1OC | 69.3% (active)
Oc1c(CN2CCN(c3ccc(F)cc3)CC2)cc(Cl)c2cccnc12 | 65% (active)
C=C(C)C(=O)Nc1cccc(C(C)=O)c1 | 20.2%
C=CC[C@@H](CC(=O)N[C@H](CO)Cc1ccccc1)C(=O)N[C@@H](COC(=O)[C@@H](CC=C)Cc1ccc(F)cc1)Cc1c[nH]c2ccccc12 | 16.4%
O=C(CSc1nncn1-c1cccnc1)N1CCOCC1 | -14.1%
CCSc1nc(=S)n(CC)c(C)c1C(C)=O | 14.7%
Nc1nonc1-n1nnc(C(=O)N/N=C/c2ccccc2O)c1CN1CCCC1 | 52.8% (active)
Cc1cc(NC(=O)CCC(=O)N(Cc2ccccc2)C(C(=O)NC2CCCC2)c2ccc(C)o2)no1 (configuration not stated) | 16.1%
CC(CNC(=O)c1ccc(N)cc1)NC(=O)c1ccc(N)cc1 (configuration not stated) | -17.5%
CC(C(=O)NC1CCCC1)N1CCN(S(=O)(=O)c2ccccc2Cl)CC1 (configuration not stated) | -17.2%
OCC[C@H]1C[C@H](O)[C@@H](O)[C@]2(CCCCO2)O1 | -0.668%
CCc1ccc(NC2Nc3cc(C)nn3S2)cc1 (configuration not stated) | -161%
Cn1c(C(=O)NCCCN2CCN(c3cccc(Cl)c3)CC2)cc2c(=O)n(C)c3ccccc3c21 | 76.9% (active)
Nc1ccc(C(=O)NCc2ccccc2)cc1 | 3.98%
Cc1cc(CNCc2c(C(=O)N(C)Cc3ccccc3)nc3ccccn23)nn1C | 35.1%
CCCCn1nc(C(=O)Nc2cccc(C(=O)NC3CC3)c2)c2ccccc2c1=O | -19.3%
CC(=O)OCCC(C)C | 9.67%

— PubChem BioAssay AID485346 (Sanford-Burnham Center for Chemical Genomics, 2010)
